Source: PubChem BioAssay AID1159580 (chemical genetic matrix, 2015)
Among all 5,500 compounds or so, about 2,000 (36%) were called active. Inconclusive results (about 18%) are left out. Cut-off read from the data, not from the text of the source: active = normalized growth mostly below about 0.91 (no sharp cut-off); inconclusive = no clear call, values can overlap the other calls; inactive = mostly above about 0.92. Some of the results follow.

Test: chemical genetic growth profiling, strain panel (AID 1159580);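 note: tested at 20 µM; growth read once vehicle control cultures reached saturation at 30 °C; 1 = growth at the plate median or of vehicle wells; lower values mean less growth of the strain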
Details: growth OD

Measured: normalized growth

CC(=O)N[C@@H](CCC(=O)O)C(=O)O
inactive: S. cerevisiae deletion strains, locus YJR075W, strain HOC1, active compounds read low 1 | S. cerevisiae deletion strains, locus YKL009W, strain mrt4, active compounds read low 1.06 | S. cerevisiae deletion strains, locus YKL068W, active compounds read low 0.995 | S. cerevisiae deletion strains, locus YKL085W, strain MDH1 (second series), active compounds read low 1.01 | S. cerevisiae deletion strains, locus YKL085W, strain MDH1, active compounds read low 1.01 | S. cerevisiae deletion strains, locus YKL160W, strain elf1, active compounds read low 1.04 | S. cerevisiae deletion strains, locus YKL190W, strain CNB1, active compounds read low 1.01 | S. cerevisiae deletion strains, locus YKR001C, strain vps1, active compounds read low 1.01 | S. cerevisiae deletion strains, locus YKR026C, strain gcn3, active compounds read low 1.01 | S. cerevisiae deletion strains, locus YKR091W, strain srl3, active compounds read low 1.02 | S. cerevisiae deletion strains, locus YLL001W, strain dnm1, active compounds read low 0.996 | S. cerevisiae deletion strains, locus YLL026W, active compounds read low 1.01 | S. cerevisiae deletion strains, locus YLL041C, strain sdh2, active compounds read low 1.03 | S. cerevisiae deletion strains, locus YLR027C, strain aat2, active compounds read low 1.02 | S. cerevisiae deletion strains, locus YLR039C, strain RIC1, active compounds read low 1.02 | S. cerevisiae deletion strains, locus YLR058C, strain SHM2, active compounds read low 0.999 | S. cerevisiae deletion strains, locus YLR102C, strain apc9, active compounds read low 1.01 | S. cerevisiae deletion strains, locus YLR113W, strain HOG1, active compounds read low 0.999 | S. cerevisiae deletion strains, locus YLR221C, strain rsa3, active compounds read low 1 | S. cerevisiae deletion strains, locus YLR258W, strain gsy2, active compounds read low 1.03 | S. cerevisiae deletion strains, locus YLR262C, strain YPT6 (second series), active compounds read low 1.03 | S. cerevisiae deletion strains, locus YLR262C, strain YPT6, active compounds read low 0.998 | S. cerevisiae deletion strains, locus YLR268W, strain sec22, active compounds read low 1.06 | S. cerevisiae deletion strains, locus YLR320W, strain mms22, active compounds read low 1.01 | S. cerevisiae deletion strains, locus YLR330W, strain CHS5, active compounds read low 1.01 | S. cerevisiae deletion strains, locus YLR342W, strain FKS1 (second series), active compounds read low 1.05 | S. cerevisiae deletion strains, locus YLR342W, strain FKS1, active compounds read low 1.01 | S. cerevisiae deletion strains, locus YLR357W, strain rsc2, active compounds read low 0.997 | S. cerevisiae deletion strains, locus YLR370C, strain arc18, active compounds read low 1.02 | S. cerevisiae deletion strains, locus YLR371W, strain rom2, active compounds read low 1 | S. cerevisiae deletion strains, locus YLR384C, strain iki3, active compounds read low 1.01 | S. cerevisiae deletion strains, locus YLR418C, strain cdc73, active compounds read low 1.01 | S. cerevisiae deletion strains, locus YML016C, strain PPZ1, active compounds read low 1 | S. cerevisiae deletion strains, locus YML032C, strain rad52, active compounds read low 1.03 | S. cerevisiae deletion strains, locus YML120C, strain ndi1, active compounds read low 1.01 | S. cerevisiae deletion strains, locus YML124C, strain tub3, active compounds read low 1.01 | S. cerevisiae deletion strains, locus YMR058W, strain fet3, active compounds read low 1.02 | S. cerevisiae deletion strains, locus YMR078C, strain ctf18, active compounds read low 1.01 | S. cerevisiae deletion strains, locus YMR125W, strain sto1, active compounds read low 1.01 | S. cerevisiae deletion strains, locus YMR129W, active compounds read low 1.01 | S. cerevisiae deletion strains, locus YMR205C, strain PFK2, active compounds read low 1.01 | S. cerevisiae deletion strains, locus YMR223W, strain ubp8, active compounds read low 1 | S. cerevisiae deletion strains, locus YMR231W, strain pep5, active compounds read low 1.02 | S. cerevisiae deletion strains, locus YMR263W, strain SAP30, active compounds read low 1.01 | S. cerevisiae deletion strains, locus YMR307W, strain GAS1, active compounds read low 1.04 | S. cerevisiae deletion strains, locus YNL067W, strain RPL9B, active compounds read low 1.01 | S. cerevisiae deletion strains, locus YNL071W, strain lat1, active compounds read low 1.02 | S. cerevisiae deletion strains, locus YNL153C, strain GIM3, active compounds read low 1.01 | S. cerevisiae deletion strains, locus YNL183C, strain NPR1, active compounds read low 0.907 | S. cerevisiae deletion strains, locus YNL209W, strain ssb2, active compounds read low 1.03 | S. cerevisiae deletion strains, locus YNL233W, strain BNI4, active compounds read low 1.01 | S. cerevisiae deletion strains, locus YNL248C, strain rpa49, active compounds read low 1.02 | S. cerevisiae deletion strains, locus YNL250W, strain rad50, active compounds read low 1 | S. cerevisiae deletion strains, locus YNL271C, strain bni1, active compounds read low 1.02 | S. cerevisiae deletion strains, locus YNL298W, strain CLA4, active compounds read low 1.01 | S. cerevisiae deletion strains, locus YNL307C, strain MCK1, active compounds read low 1.02 | S. cerevisiae deletion strains, locus YNL322C, strain KRE1 (second series), active compounds read low 1.01 | S. cerevisiae deletion strains, locus YNR049C, strain mso1, active compounds read low 1.02 | S. cerevisiae deletion strains, locus YNR052C, strain pop2, active compounds read low 1.02 | S. cerevisiae deletion strains, locus YOL006C, strain TOP1, active compounds read low 1.06 | S. cerevisiae deletion strains, locus YOL012C, strain htz1 0.888 | S. cerevisiae deletion strains, locus YOL147C, strain pex11, active compounds read low 1.01 | S. cerevisiae deletion strains, locus YOR001W, strain rrp6, active compounds read low 0.988 | S. cerevisiae deletion strains, locus YOR061W, strain CKA2, active compounds read low 1.01 | S. cerevisiae deletion strains, locus YOR069W, strain VPS5, active compounds read low 1.01 | S. cerevisiae deletion strains, locus YOR070C, strain gyp1, active compounds read low 1.03 | S. cerevisiae deletion strains, locus YOR080W, strain dia2, active compounds read low 1.04 | S. cerevisiae deletion strains, locus YOR083W, strain WHI5, active compounds read low 1.03 | S. cerevisiae deletion strains, locus YOR106W, strain vam3, active compounds read low 1.03 | S. cerevisiae deletion strains, locus YOR136W, strain idh2, active compounds read low 0.993 | S. cerevisiae deletion strains, locus YOR144C, strain elg1, active compounds read low 1.01 | S. cerevisiae deletion strains, locus YOR184W, strain ser1, active compounds read low 1.02 | S. cerevisiae deletion strains, locus YOR231W, strain MKK1, active compounds read low 0.973 | S. cerevisiae deletion strains, locus YOR265W, strain rbl2, active compounds read low 1.01 | S. cerevisiae deletion strains, locus YOR270C, strain vph1, active compounds read low 1.11 | S. cerevisiae deletion strains, locus YOR290C, strain snf2, active compounds read low 1.05 | S. cerevisiae deletion strains, locus YOR316C, strain cot1, active compounds read low 1 | S. cerevisiae deletion strains, locus YPL051W, strain arl3, active compounds read low 1.03 | S. cerevisiae deletion strains, locus YPL055C, strain LGE1, active compounds read low 0.977 | S. cerevisiae deletion strains, locus YPL078C, strain atp4, active compounds read low 1.03 | S. cerevisiae deletion strains, locus YPL106C, strain sse1, active compounds read low 1.02 | S. cerevisiae deletion strains, locus YPL240C, strain hsp82, active compounds read low 1.03 | S. cerevisiae deletion strains, locus YPL256C, strain CLN2, active compounds read low 0.956 | S. cerevisiae deletion strains, locus YPR119W, strain clb2, active compounds read low 1 | S. cerevisiae deletion strains, locus YPR141C, strain kar3, active compounds read low 1.01 | S. cerevisiae deletion strains, locus YPR163C, strain tif3, active compounds read low 1.01 | S. cerevisiae deletion strains, locus YPR167C, strain met16, active compounds read low 1 | S. cerevisiae deletion strains, strain wtn01, active compounds read low 1.02 | S. cerevisiae strains, strain wild type, active compounds read low 1.01
